# Screening results deposited in PubChem by several laboratories.
# Shown are actives, neighbours in structure and some others; about 3.9% of the full set was active somewhere.
# TRAIL sens C8: viability loss with TRAIL in NB7+C8 cells, primary screen, TRAIL sensitizer project, cell-based, ATPlite luminescence; inhibition (viability loss, TRAIL sensitization), % at 10 µM; actives 1% (n = 360,000); AID 624354, 2012;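 active = compounds causing at least 50% loss of cell viability in the single-dose screen, relative to plate controls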
# aSyn UTR inh: MLPCN primary screen, SNCA 5' untranslated region; alpha-synuclein 5'UTR reporter, inhibitor activity; inhibition, % (tested at 7.5 µM); actives 0.82% (n = 300,000); in the data active = inhibition above about 60%;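 note: H4 neuroglioblastoma cells stably carrying SNCA 5'UTR luciferase fusion; 0% = DMSO wells and 100% = positive control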
# HIF-2a inh: HIF-2a reporter inhibitors, primary screen, luminescence, 786-0 RCC cells; 786-0 RCC cells HIF-2a reporter, luciferase luminescence, overnight; inhibition, % at 18.8 µM; actives 0.72% (n = 360,000);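 active = inhibition of the luminescence signal of 40% or more relative to plate controls, in a single-dose primary screen at 18.75 µM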
# HSP90 refold inh: HSP90 inhibitors, primary screen, cell lysate, luminescence; actives 0.91% (n = 290,000); Rabbit reticulocyte lysate, luciferase refolding luminescence, 3 h; AID 1789, 2009; inhibition, % at 5.6 µM;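 active = inhibition above the screen-wide mean plus 3 SD, computed separately per campaign, cut at about 16% in these data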;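 note: 0% = DMSO wells and 100% = 60 µM geldanamycin wells; inhibitors lower the luminescence because luciferase stays unfolded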
# TWEAK Fn14 block: inhibitors of TWEAK-Fn14 signaling, primary screen, luciferase reporter cells, uHTS; TWEAK-stimulated Fn14 reporter cells, luciferase luminescence, 8 h; actives 2% (n = 360,000); inhibition, % at 10 µM; in the data active = inhibition above about 50%
# TROY signal inh: inhibitors of TROY-driven NF-kB signaling, primary screen, Q293 LMP1-TROYcd cells, NF-kB luciferase, uHTS. Q293 LMP1-TROYcd NF-kB luciferase reporter, 4 h. inhibition, % at 10 µM. actives 0.98% (n = 360,000). AID 1347056, 2019;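 active = compounds whose plate-normalised and pattern-corrected inhibition of the luciferase reporter signal at the single screening dose is 50% or more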
# * marks the source's active call; other numbers are inactive results; ? = inconclusive; nt = no result shown.
SMILES,TRAIL sens C8,aSyn UTR inh,HIF-2a inh,HSP90 refold inh,TWEAK Fn14 block,TROY signal inh
COc1cccc(Oc2nnnn2-c2ccccc2)c1,4.3,-179.7,-165.7,8.5,-10.7,-48.2
Brc1ccccc1/C=N/Nc1ccc2ccccc2n1,20.0,-256.3,-164.9,-2.7,-1.6,-23.5
O=C(NCc1ccccc1)C(c1ccc(-c2ccccc2)cc1)N1CCN(c2ccccc2F)CC1 (configuration not stated),-4.4,nt,5.0,nt,nt,nt
COC(=O)c1cccc(NC(=O)CCN2C(=O)NC(C)(C)C2=O)c1,1.8,nt,8.0,nt,-4.1,1.7
O=C(COc1ccc(/C=N/NC(=O)c2cc3ccccc3o2)cc1Br)Nc1ccccc1,59.1*,116.3*,-234.4,-1.1,-15.5,40.1
COc1ccccc1N1CCN(C(=O)Cn2nc(C(F)(F)F)c3c2CCC3)CC1,-6.4,30.9,18.0,-2.0,52.8*,nt
c1ccc(-c2nnc3sc(CN4CCC5(CC4)OCCO5)cn23)cc1,65.0*,-38.2,-22.9,3.4,-4.3,-2.1
Cc1ccc(S(=O)(=O)/N=C2\C=C(Nc3ccc(O)cc3)C(=O)c3ccccc32)cc1,92.5*,nt,70.5*,nt,100.7*,43.2
COc1ccc(-c2ccc(OC)c([C@H]3[C@H]4C=CC[C@@H](C)[C@@H]4C(=O)N3Cc3ccccc3)c2)cc1OC,-1.1,28.5,18.2,nt,21.3,5.7
CN(C)S(=O)(=O)c1ccc(C(=O)Nc2nc(-c3cc4ccccc4o3)cs2)cc1,39.8,-136.9,-2.1,1.2,-16.0,50.9*
COC(=O)C1=CN(c2ccc(C(C)(C)C)cc2)C(N)=C(C#N)C1c1cccc2ccccc12 (configuration not stated),15.4,nt,-10.2,nt,nt,nt
CCCCn1c(CCl)nc2cc(S(=O)(=O)N3CCOCC3)ccc21,68.6*,nt,10.3,nt,3.5,3.7
O=S(=O)(c1ccccc1)N1CCN(c2cc(-c3ccccc3)nc3ncnn23)CC1,37.4,-23.3,10.3,-0.7,70.3*,32.3
NCCOc1ccc(C23CC4CC(CC(C4)C2)C3)cc1,4.6,81.0*,-86.8,9.4,7.6,21.7
S=C(Nc1ccc2c(c1)OCO2)N1CCN(Cc2ccco2)CC1,59.9*,-58.2,-167.2,-1.4,-27.3,-9.6
Cc1ccc(OCCN2CCN(c3ncnc4sc(C)c(C)c34)CC2)cc1,15.5,-3.8,11.2,1.0,50.4*,38.6
COC(=O)c1ccc(/C=C(\C#N)c2ccccn2)cc1,52.2*,-131.8,-343.5,-5.3,-9.9,-66.5
O=C(NCc1ccccc1Cl)c1[nH]c(C(F)(F)F)nc1-c1ccccc1,-15.1,nt,7.7,nt,4.5,25.6
Cc1ccc(-n2c(C)cc(C3=NNC(=NC4CC4)SC3)c2C)cc1C,64.3*,-59.7,-21.2,6.0,30.9,18.1
COc1ccc(Nc2nc(N3CCCCC3)c3ccccc3n2)cc1,40.8,-13.2,-13.4,-1.1,34.9,18.4
O=C(NC(c1ccc(F)cc1)c1ccc2ccccc2n1)C1CCN(Cc2cccc(C(F)(F)F)c2)CC1 (configuration not stated),46.9,nt,-52.2,nt,39.2,44.9
CN(C)c1ccc(N=C/C=C2/N(C)c3ccccc3C2(C)C)cc1,6.7,-83.6,-68.9,2.5,60.7*,29.9
COCCCN=Cc1c(-c2ccccc2)[nH]n(-c2nc3ccccc3s2)c1=O,-15.8,17.2,-80.2,4.4,-9.4,-29.7
O=C(COc1ccc(Cl)cc1Cl)Nc1ccccn1,94.5*,nt,80.5*,86.9*,107.8*,88.8*
CCNC(=O)C1(C)CCN(C(=O)c2ccccc2F)C1 (configuration not stated),-3.4,nt,5.8,nt,-5.1,-11.3
SMILES,TRAIL sens C8,aSyn UTR inh,HIF-2a inh,HSP90 refold inh,TWEAK Fn14 block,TROY signal inh
Cc1ccc(S(=O)(=O)Nc2ccc3c(c2)C(=O)N([C@@H](C)CO)C[C@@H](C)[C@@H](CN(C)CC2CC2)OCCCC[C@@H](C)O3)cc1,-16.7,nt,0.5,nt,6.8,-6.4
O=C(CN1C(=O)CC(c2ccco2)Sc2ccccc21)NCC1CCCO1 (configuration not stated),7.2,-1.8,-2.4,0.4,7.2,-5.6
CC1(c2nnnn2Cc2ccccc2)CCC(=O)N1CCCn1ccnc1 (configuration not stated),0.4,nt,7.5,nt,19.6,-5.7
O=C(N/N=C\c1ccccn1)C1COc2cc3ccccc3cc2O1 (configuration not stated),18.2,2.6,8.1,2.4,73.4*,-10.6
CCN(CC)CCCNc1nc(N)c([N+](=O)[O-])c(N2CCCCCC2)n1,-14.5,-23.6,6.8,-0.5,26.9,-7.6
CCOC(=O)c1sc(=NC(=O)c2cccs2)n(C)c1C,38.3,-121.6,-174.5,-10.1,29.7,-33.7
CC(C)NC(=O)c1ccc2c3n(nc2c1)-c1ccccc1CO3,90.6*,?,-58.6,nt,57.8*,8.3
COc1ccc(-c2cc(C(F)(F)F)nc(S(=O)(=O)CCCC(=O)Nc3cccc(O)c3)n2)cc1OC,-13.0,-16.4,-8.6,3.6,95.9*,53.3*
CCNS(=O)(=O)c1ccc(NC(=O)Cn2nc(C(F)(F)F)cc2C)cc1,-5.6,11.8,4.5,-3.7,86.8*,nt
O=S(=O)(c1ccccc1)c1cc(O)ccc1O,5.2,2.6,-1.8,0.8,14.6,-2.6
Cc1cc2oc(=O)cc(-c3ccccc3)c2c(C)c1-c1ccc(O)cc1,-7.2,nt,16.2,nt,-32.2,53.5*
O=[N+]([O-])c1ccc2oc(/C=C/c3ccc(O)cc3)nc2c1,17.8,nt,-330.3,nt,-34.7,-17.9
Cc1ccc(-c2cc3nc4c(c(=O)n3[nH]2)CCCC4)cc1,60.4*,-1.6,-196.6,1.0,62.1*,-10.4
COc1ccc(C(=O)NCCN2CCOCC2)c(OC)c1,7.7,0.2,0.5,-0.2,7.6,19.7
Cc1c(NC(=O)c2ccc(NS(=O)(=O)c3ccc(F)c(F)c3)cc2)c(=O)n(-c2ccccc2)n1C,-15.6,nt,13.2,nt,11.4,15.7
CN(Cc1ccccc1)C(=O)c1csc(COCCO)n1,-9.0,nt,4.9,nt,-4.5,-0.8
COC(=O)CSc1nc(-c2ccc(F)cc2)cc(C(F)(F)F)n1,8.5,-8.5,13.0,1.3,-13.3,5.3
Clc1cnc(N/N=C/c2ccncc2)c(Cl)c1,15.2,-24.0,-42.6,2.3,-9.8,-2.2
N#Cc1cc2c(nc1SCC(=O)Nc1nccs1)CCCCC2,58.5*,-20.4,-244.1,19.7*,24.4,38.0
CCC(NC(=O)Nc1nnc(C(F)(F)F)s1)(C(F)(F)F)C(F)(F)F,43.7,108.9*,27.3,-0.7,43.5,63.7*
